Where “and” joins values, the source holds several entries; their conditions need not be identical. Equal entries are not always repeated. The panel holds about 79,000 compounds, 15% with a hit somewhere; the sample as a whole holds those more often. Values without a mark were called inactive. Calls of active or inactive are those of the source. Cut-off read from the data, not from the text of the source: active = growth inhibition above about 70%; inactive = the rest.

From PubChem BioAssay (NCI) come the findings set out here.

A short description of test [1]: NCI Yeast Anticancer Drug Screen. Data for the rad50 strain (AID 155).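 Note: 0% = growth of vehicle-only cultures of the same strain.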 Conditions: S. cerevisiae rad50 strain growth inhibition, stronger effect = higher value; at 50.0 µM unless noted. Summed up:
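Relative growth inhibition (compound vs vehicle) was measured in yeast with a defined repair-gene alteration.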

A short description of test [2]: NCI Yeast Anticancer Drug Screen. Data for the mec2-1 strain (AID 157). Conditions: S. cerevisiae mec2-1 strain, stronger effect = higher value; at 50.0 µM unless noted. In short, it runs like this:
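mec2-1 yeast strain, carrying an alteration in DNA damage repair or cell cycle control, was exposed to compounds; growth inhibition was measured relative to vehicle-treated controls.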

A short description of test [3]: NCI Yeast Anticancer Drug Screen. Data for the sgs1 mgt1 strain (AID 161).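 Note: 0% = growth of cultures given vehicle only.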 Particulars: S. cerevisiae sgs1 mgt1 strain, stronger effect = higher value; at 50.0 µM unless noted. In short, it runs like this: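 Growth of a repair-deficient yeast mutant was monitored after compound treatment and expressed as inhibition relative to vehicle-treated cultures.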
The nature of test [4]: NCI Yeast Anticancer Drug Screen. Data for the cln2 rad14 strain (AID 165).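 Note: 0% = growth equal to vehicle treated cultures.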 Conditions: S. cerevisiae cln2 rad14 strain, stronger effect = higher value; at 50.0 µM unless noted. In short, it runs like this:
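Yeast carrying cln2 and rad14 alterations (cell cycle control and DNA damage repair) were exposed to compounds. Growth inhibition was measured against vehicle-treated controls.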

A short description of test [5]: NCI Yeast Anticancer Drug Screen. Data for the bub3 strain (AID 167). Particulars: S. cerevisiae bub3 mutant strain, stronger effect = higher value; at 50.0 µM unless noted. Summed up: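 Screening used yeast with an engineered genetic alteration affecting cell cycle control. Compound-exposed cultures were compared with vehicle cultures, and reduced growth was taken as inhibition.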

Test [6] in a line: NCI Yeast Anticancer Drug Screen. Data for the mlh1 rad18 strain (AID 175). Particulars: S. cerevisiae mlh1 rad18 strain growth inhibition, stronger effect = higher value; at 50.0 µM unless noted. Summed up: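 Growth inhibition of the yeast strain was measured after compound exposure and expressed relative to vehicle-treated controls. The strain carries defined defects in DNA damage repair.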

On to `CN(C)CCCNC(=O)CCNC(=O)c1cc(NC(=O)c2cc(NC(=O)c3cc(NC(=O)CCCNC(=O)c4cc(NC(=O)c5cc(NC(=O)c6nccn6C)cn5C)cn4C)cn3C)cn2C)cn1C`, for which the growth inhibition was 7.55% in test [1]; -14.8% in test [2]; -2% in test [3]; -1.35% in test [4]; 4% in test [5]; -25.3% in test [6].

As to `CC(C)(C)NC(=O)Nc1ccc2ccccc2c1`, the growth inhibition was -7.7% in test [1]; 3.95% in test [2]; -8.2% in test [3]; -68.5% in test [4]; -24.1% in test [5]; -11.3% in test [6].

Consider `Cc1cc(C)c(C(=O)Cc2ccccc2)c(C)c1`, for which the growth inhibition was 18.4% in test [1]; 15.6% in test [2]; 20.2% in test [3]; 12.4% in test [4]; 11.4% in test [5]; 9.45% in test [6].

As to `C/C=C(/I)CBr`, the growth inhibition in test [1] is 28.4%; in test [2], 1.1%; in test [3], 1.75%; in test [4], 3.05%; in test [5] it was 12.2%; in test [6], 21.3%.

Take `CCOC(=O)c1c(-c2ccccc2)csc1NS(=O)(=O)c1ccc(C)cc1`: the growth inhibition in test [1] was 81.8% (active); in test [2], 78.2% (active); in test [3] it was 87% (active); in test [4], 82.3% (active); in test [5], 81.8% (active); in test [6], 90.6% (active).

On to `c1ccc(N=NC2(c3ccccc3)CC(c3ccccc3)=NN(c3ccccc3)C2NNc2ccccc2)cc1` (stereo not given), for which the growth inhibition in test [1] was 53%; in test [2], 7.8%; in test [3], 23.8%; in test [4], 17.7%; in test [5], 6.75%; in test [6], 31.7%.

Regarding `C[C@]12C=CC(=O)C=C1CC[C@@H]1[C@@H]2C(=O)C[C@@]2(C)[C@H]1CC[C@]2(O)C(=O)COC(=O)CSc1c2ccccc2nc2ccccc12`, the growth inhibition in test [1] was 35.6%; in test [2], 5.8%; in test [3] it was 8.15%; in test [4] it was 24.8%; in test [5] it was -9.4%; in test [6], 19.3%.

Turning to `CSCCC(NC(=O)OCc1ccccc1)C(=O)O` (stereo not given), the growth inhibition in test [1] was -31.4%; in test [2] it was -0.6%; in test [3] it was 5.05%; in test [4], -25.2%; in test [5] it was -4.5%; in test [6], -4.45%.

In the case of `COC(=O)c1ccc(-n2cc(C(=O)OC)c([N+]#N)c2[O-])cc1`, the growth inhibition in test [1] is 9.4%; in test [2], 11.6%; in test [3], -13.6%; in test [4] it was -13.6%; in test [5], 18.9%; in test [6], 16.6%.

Consider `CCOc1ccc(NC(N)=O)cc1`, for which the growth inhibition is -44.5% in test [1]; -9.85% in test [2]; -14.5% in test [3]; -3.7% in test [4]; -2.55% in test [5]; 15.2% in test [6].

Take `O=C(O)c1cccnc1C(=O)O`: the growth inhibition in test [1] was -23.8% and 10.8%; in test [2], -8.85% and -5.35%; in test [3], 2.65% and -2.2%; in test [4], -30.2% and 10.3%; in test [5] it was -12% and -28.2%; in test [6], 3.9% and 8.65%.

As to `c1ccc(C2Cc3ccccc3C2c2ccccc2)cc1` (stereo not given), the growth inhibition in test [1] is 9.85%; in test [2], 11%; in test [3] it was 22.8%; in test [4], -17.8%; in test [5] it was -7.6%; in test [6], -13.3%.

Turning to `O=C(O)/C(=C/c1cccc(Cl)c1)c1ccc(Cl)cc1`, the growth inhibition in test [1] was 0.85%; in test [2] it was -10.8%; in test [3] it was 0.7%; in test [4], -51.8%; in test [5], 2.4%; in test [6], -0.75%.

For the compound `O=C(Cc1ccccc1)CC(CC(=O)Cc1ccccc1)c1ccccc1`, the growth inhibition in test [1] is 31%; in test [2], -16.7%; in test [3], 6.6%; in test [4], 15.8%; in test [5], 3.7%; in test [6], -6.15%.

With `CC1(CO)COC(C)(C)OC1`, the growth inhibition was 16.1% in test [1]; 5.85% in test [2]; 7.1% in test [3]; 29.2% in test [4]; 2.75% in test [5]; 13.6% in test [6].

For the compound `O=C(O)c1cc([N+](=O)[O-])c(O)c2ccccc12`, the growth inhibition in test [1] was 9.15%; in test [2], 2.8%; in test [3], 6.1%; in test [4], -22.1%; in test [5], -16.1%; in test [6], 21.8%.

As to `CC(=O)Oc1cccc2c1C(=O)c1c(OC(C)=O)cc(C)cc1C2=O`, the growth inhibition was 10.8% in test [1]; 5.35% in test [2]; 1.85% in test [3]; -0.85% in test [4]; -41% in test [5]; -15.6% in test [6].

With `O=C(/C=C\c1ccc(Cl)c(Cl)c1)c1ccc(Cl)cc1Cl`, the growth inhibition in test [1] is 36.1%; in test [2] it was 9.35%; in test [3], -4.6%; in test [4], 1.65%; in test [5], 22.1%; in test [6], 0.7%.

For the compound `O=C(Nc1ccc([N+](=O)[O-])cc1C(=O)O)c1ccc([N+](=O)[O-])cc1`, the growth inhibition was 37.8% in test [1]; -3.6% in test [2]; 0.1% in test [3]; 18.5% in test [4]; -22.3% in test [5]; 2% in test [6].

Consider `Clc1ccccc1C1SCc2nc3ccccc3n21` (stereo not given), for which the growth inhibition in test [1] was 10.8%; in test [2], -7.85%; in test [3], 53.2%; in test [4], 18.9%; in test [5], 26.4%; in test [6] it was 22.6%.
